Screens from PubChem BioAssay.
AmpC no deterg: AmpC beta-lactamase inhibition without detergent. AmpC nitrocefin hydrolysis, absorbance 480 nm, 0.0001% Triton. Potency, µM (titrated, usually from 57.1 µM), inactives show at the top dose activity change, negative = inhibition, actives largely listed as inhibitors. 0.52% of 330,000 active;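 further: potency means the concentration at half of the fitted maximal effect; plate controls were no compound for no effect and no enzyme for full effect; nearly all actives have a fitted effect of over 20% in size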
Target sequence (P00811 whole entry, looked up): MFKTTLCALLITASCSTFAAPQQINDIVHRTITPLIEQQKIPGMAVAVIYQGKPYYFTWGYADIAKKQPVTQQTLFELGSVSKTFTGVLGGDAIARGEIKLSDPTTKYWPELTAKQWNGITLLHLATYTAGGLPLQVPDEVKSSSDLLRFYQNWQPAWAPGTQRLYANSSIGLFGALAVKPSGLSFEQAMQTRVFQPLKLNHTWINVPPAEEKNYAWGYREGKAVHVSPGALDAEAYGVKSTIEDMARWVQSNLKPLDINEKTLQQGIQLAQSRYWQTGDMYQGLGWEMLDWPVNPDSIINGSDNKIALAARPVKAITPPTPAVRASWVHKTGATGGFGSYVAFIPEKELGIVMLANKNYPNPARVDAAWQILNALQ
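AmpC (5.3 nM in the dispensed reagent) in 20 mM phosphate pH 7.0 with 0.01% (detergent screen) or 0.0001% Triton X-100 was preincubated with compounds for 15 min at room temperature. Nitrocefin was then added from an 800 uM solution, and hydrolysis was followed at 480 nm.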
CHX counter: counter-screen hit for Shiga toxin inhibitors, cycloheximide. cell reporter, cycloheximide protein synthesis inhibition counterscreen. max response, %. 12% of 300,000 active; in the data active means max response mostly above about 13%, no sharp cut-off; inactive means mostly below about 14%; further: read at 38.3 µM for the half of the compounds with a filed dose; 0% is about no effect
AmpC detergent: inhibitors of E. coli AmpC beta-lactamase with detergent | P00811 | AmpC hydrolysis of nitrocefin, absorbance 480 nm, 0.01% Triton | Potency, µM (titrated, usually from 114 µM), without a hit: top-dose activity change, negative = inhibition, usual class: inhibitors | 0.041% of 370,000 active;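 further: potency means the concentration at half of the fitted maximal effect; 0% = no-compound wells and -100% = no-enzyme wells; nearly all actives have a fitted effect of over 25% in size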
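AmpC (5.3 nM in the dispensed reagent) in 20 mM phosphate pH 7.0 with 0.01% (detergent screen) or 0.0001% Triton X-100 was preincubated with compounds for 15 min at room temperature. Nitrocefin was then added from an 800 uM solution, and hydrolysis was followed at 480 nm.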
NS1 function inh: influenza NS1 inhibition | 0.4% of 270,000 active | Potency, µM (highest dose often 46.1 µM), for the others: at the top dose activity, positive = more growth; calls by dose curve; further: potency means the concentration at half of the fitted maximal effect; actives are rising curves; nearly all actives have a fitted effect of over 50% in size
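Compounds were scored for reversing the slow growth caused by influenza A NS1 in S. cerevisiae, measured by optical density at 600 nm. Assay medium contained 2% galactose at pH 6.0; NS1-free yeast of the same strain were the positive control.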
Shiga toxin inh: blocks Shiga toxin action in Vero cells. Vero cells, Shiga toxin protein synthesis inhibition reporter. inhibition, % at 38.7 µM. 9.2% of 290,000 active; in the data active means inhibition mostly above about 28%, no sharp cut-off; inactive means mostly below about 43%; further: 0% is about no effect
Active calls of the source: *; ? = inconclusive; . = not tested or not shown. Only a selection was taken, and hits are over-represented in it overall. Unless noted, the call rests on the fitted dose curve; in most records, active means well fitted curve in the direction sought with a large enough effect; inconclusive means small, poorly fitted or top-dose-only effect, or another doubt; inactive means no such curve, though single readings can be large; an effect the other way counts as inactive or inconclusive.

SMILES | AmpC no deterg | CHX counter | AmpC detergent | NS1 function inh | Shiga toxin inh
CCN1CCN(c2ccc(NC(=O)c3cccc(F)c3)cc2Cl)CC1 | -16.8% | 18.3* | 2.4% | -2.0% | 97.2*
O=C1C=C(Nc2ccccc2O)c2ccccc2C1=O | -20.7% | 16.8* | ? | -80.0% | 84.5*
Nc1nonc1OCCc1ccccc1 | -12.5% | 11.6* | 0.5% | 2.5% | 35.5
Cc1cccc2cc(-c3nc4ccc(C(=O)O)cc4[nH]3)c(=O)oc12 | -14.4% | 24.6* | ? | 5.6% | 37.1*
Cc1ccccc1NC(=O)CSCc1nc(N)nc(Nc2ccccc2C)n1 | -12.1% | 16.3* | -8.7% | 4.5% | 3.5
C/C(=N\NC(=O)c1c(Cl)cnn1C)c1cccc(NC(=O)COc2ccccc2)c1 | 43.2% | 16.4* | -6.2% | -2.4% | 23.7
Cc1ccc2nc(SCC(=O)Nc3ccc4c(c3)OCCO4)[nH]c2c1 | -35.3% | 26.4* | ? | -5.9% | 29.9
COc1ccc(-c2[nH]c(-c3cccc(OC)c3)nc2SCC(=O)Nc2ccc3c(c2)OCO3)cc1 | . | . | -6.3% | . | .
COc1cc2oc(-c3ccc(O)cc3)cc(=O)c2c(OC)c1O | -36.2% | 7.0 | -14.9% | 0.9% | 28.5
CCOC(=O)Cn1c(=O)n(CC2CCCO2)c2nc(-c3ccc(C(C)C)cc3)nc(C(N)=O)c21 (stereo unspecified) | . | . | -1.2% | . | .
Cc1nc2ccccc2c(=O)n1/N=C/c1ccc(O)cc1 | -4.5% | 1.2 | -14.8% | -65.5% | 17.3
NS(=O)(=O)c1cccc(NC(=O)c2cc(=O)c3ccccc3o2)c1 | -16.6% | -0.5 | -2.8% | 3.5% | 10.5
CCn1ncc(Br)c1C(=O)NC(C)c1ccccc1 (stereo unspecified) | -9.1% | -0.7 | 3.3% | -7.7% | 19.2
Cc1ccc(SC(C)C(=O)O/N=C(\N)c2ccncc2)cc1 (stereo unspecified) | 46.3% | 19.9* | 2.7% | -30.7% | -23.4
N#C/C(=C\c1ccc(OC(=O)c2ccc(Br)s2)cc1)c1nc2ccccc2[nH]1 | -23.2% | 22.0* | -9.3% | -24.1% | 38.5*
CN1CCN(c2ccc(NC(=O)c3ccco3)cc2Cl)CC1 | -24.1% | 46.6* | -7.3% | 0.8% | 55.4
O=c1c2ccccc2ncn1Cc1ccc(Cl)cc1 | -9.3% | 0.6 | -2.1% | . | -11.1
COc1ccc(NC(=O)CSc2nnc(-c3ccncc3)n2-c2ccccc2)cc1 | . | . | 2.3% | . | .
C/C(CC(=O)Nc1ccc2c(c1)OCO2)=N\NC(=O)c1ccc(N)cc1 | 77.5% | 22.0* | 2.7% | 3.0% | 52.8*
Cc1oc(=O)c(NC(=O)c2cccc(Cl)c2)cc1C(=O)c1ccccc1 | -32.6% | 30.6* | -9.1% | -170.4% | 68.3*
CC(C)Sc1nc2ccc(N3C(=O)C4CCCCC4C3=O)cc2s1 (stereo unspecified) | -14.9% | 23.8* | ? | -2.9% | 24.0
COc1cc(/C=C(\C#N)c2nc3ccccc3o2)ccc1O | -28.8% | 24.2* | 3.7% | -53.3% | 41.7
COC(=O)c1nc2ccc(C)cn2c1F | -17.8% | 19.5* | -8.4% | 9.7% | 36.3
Cc1ncc(CO)c(CO)c1O | -7.7% | . | 5.3% | . | .
COc1ccc(C2CC(=O)Nc3c2c(=O)[nH]c2nc4ccccc4n32)cc1 (stereo unspecified) | . | . | -1.1% | . | .
SMILES | AmpC no deterg | CHX counter | AmpC detergent | NS1 function inh | Shiga toxin inh
COCCNC(=O)CSc1nc2ccc(N3CCOCC3)cc2c(=O)n1Cc1ccc(OC)cc1 | 117.3% | 28.1* | -3.0% | 7.7% | 53.7
CCOc1ccc(NC(=O)c2c(C)oc3nc(C)nc(N4CCOCC4)c23)cc1 | . | . | 23.4% | . | .
Cc1ccc(C)c(C(=O)COC(=O)c2cccc(N3C(=O)c4c(C)nc5ccccc5c4C3=O)c2)c1 | -37.5% | 45.6* | -5.5% | -0.4% | 94.0*
CCOCCCn1c(=N)c(S(=O)(=O)c2ccc(Cl)cc2)cc2c(=O)n3cccc(C)c3nc21 | . | . | 0.4% | . | .
CCc1ccc2oc(C(=O)Nc3sc4c(c3C(=O)NC)CCCC4)cc(=O)c2c1 | . | . | -6.3% | . | .
Cc1ccc(NC(=O)c2ccc(CSc3nnc(C)s3)cc2)cc1 | -0.2% | 54.7* | 6.1% | 3.0% | 139.7*
COc1ccc(C(=O)Nc2cccc(NC(=O)c3cccs3)c2)cc1OC | -34.6% | 20.4* | ? | ? | 23.4*
Cc1ccccc1CNc1nc(N)n(-c2ccccc2)n1 | -19.3% | 8.7 | ? | -6.3% | 31.9
COc1cccc(-c2ccc3c(N)c(C(=O)Nc4ccccc4C)sc3n2)c1 | . | . | -5.5% | . | .
C/C(=N\NC(=O)c1c(Br)c(C)nn1C)c1ccc(NC(=O)C(C)Oc2ccc(Cl)cc2C)cc1 (stereo unspecified) | -2.6% | -1.6 | -3.8% | 6.2% | -11.0
CNC(=O)Nc1ccc2nc(C)oc2c1 | -18.3% | 5.1 | 3.3% | -1.1% | 5.1
COc1cc(C(=O)N=c2sc3ccccc3n2C)cc(OC)c1OC | 1.6% | 16.1 | 7.0% | -12.4% | 7.2
CC(=O)Nc1ccc(SCC(=O)c2cc(C)n(-c3ccccc3)c2C)cc1 | 8.8% | 45.2* | -9.0% | 6.2% | 86.5
COc1ccccc1NC(=O)c1ccc(S(=O)(=O)N2CCCC2)cc1 | -2.0% | -1.0 | -11.7% | -13.7% | 3.7
O=C(O)/C(=N/NC(=O)c1ccc(Cl)cc1)c1ccccc1 | -35.2% | 22.9* | -3.9% | -0.2% | 13.1
Cc1ncoc1C(=O)Nc1ccc(Oc2ccccc2)cc1 | 12.5% | 53.6* | -11.0% | -33.9% | 153.3*
COc1ccc(C(=O)Nc2cc(C)c3c(=O)oc4ccccc4c3n2)cc1 | 8.91µM* | -1.5 | ? | 13.7% | -49.0
CN(Cc1ccccc1)S(=O)(=O)c1ccc(NC(=O)c2cc(=O)c3ccccc3o2)cc1 | . | . | 6.0% | . | .
O=C(/C=C/c1cccnc1)c1ccc(O)cc1 | -3.8% | 12.6* | 1.0% | 3.4% | 8.4
O=C(Nc1ccccc1Cl)c1cc(=O)c2ccccc2o1 | -30.4% | 30.1* | -15.6% | -11.5% | .
O=C(Nc1nc2nccc(-c3ccccc3)n2n1)c1ccc(F)cc1 | -18.4% | 0.6 | -17.4% | 5.2% | -8.7
Cc1ccc(-c2ccc(/C=N/N3C(=O)C4C5C=CC(C6CC56)C4C3=O)o2)c([N+](=O)[O-])c1 (stereo unspecified) | -8.6% | 3.2 | 6.6% | -53.9% | 16.1
COc1ccc(-n2nc(C(=O)Nc3nc4ccc(OC)cc4s3)c3ccccc3c2=O)c(OC)c1 | -32.9% | 5.4 | ? | 10.2% | -6.3
Cc1c(C(=O)Nc2ccc(-c3nc4cc(Cl)ccc4o3)cc2)oc2ccccc12 | . | . | -6.7% | . | .
Cc1cc(/C=C2/C(=N)N3C(=NC2=O)SN=C3S(C)(=O)=O)c(C)n1-c1ccc(F)cc1 | -37.0% | 17.1 | -2.4% | . | 35.8
O=C(Cn1c(=O)n(Cc2ccccc2)c(=O)c2ccccc21)NCc1ccco1 | -37.6% | -1.8 | -12.0% | 5.0% | -15.2
Cc1cccc(N2CCN(c3cc(C)nc4c(-c5ccc(Cl)cc5)c(C)nn34)CC2C)c1 (stereo unspecified) | . | . | -3.3% | . | .
Cn1c(NC(=O)c2ccco2)c(-c2ccccc2)c(=O)c2ccccc21 | -12.0% | 4.4 | 5.6% | -3.4% | -14.9
Cc1ccccc1OC(C)c1nc(-c2ccccc2)no1 (stereo unspecified) | -17.6% | 38.2* | ? | -34.1% | 47.9
CC1CCc2nc3ccc(S(=O)(=O)N4CCC(C(=O)NC5CCCC5)CC4)cc3c(C(=O)O)c2C1 (stereo unspecified) | -7.8% | -4.0 | ? | 13.6% | -14.4
